Positions count from the first letter of the chain named.
Experiments:
Experiment in all cases: PBM; 200 nM protein, PBS
Settings in all cases: dsDNA, one strand shown
HOXB4 [1] = biological target: HOXB4 (Homo sapiens, UniProt P17483 148-234)
VENTX [2] = biological target: T1, VENTX (Homo sapiens, UniProt O95231 78-163, R121Q)
T1 sequence: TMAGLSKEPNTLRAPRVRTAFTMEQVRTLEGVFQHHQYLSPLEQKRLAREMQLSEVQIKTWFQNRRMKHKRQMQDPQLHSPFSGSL

HOXA4 [3] = biological target: HOXA4 (Homo sapiens, UniProt Q00056 201-287, W262R)
Sequence of HOXA4 (Homo sapiens, UniProt Q00056 201-287, W262R) (Q00056 201-287 W262R): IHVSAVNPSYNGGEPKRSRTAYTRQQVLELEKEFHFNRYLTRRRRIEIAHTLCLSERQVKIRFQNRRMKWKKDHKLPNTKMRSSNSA

PRRX1 [4] = biological target: PRRX1 (Homo sapiens, UniProt P54821 80-166, F113S)
Sequence of PRRX1 (Homo sapiens, UniProt P54821 80-166, F113S) (P54821 80-166 F113S): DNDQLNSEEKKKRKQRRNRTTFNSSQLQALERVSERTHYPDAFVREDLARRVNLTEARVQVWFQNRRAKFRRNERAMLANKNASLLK

VENTX [5] = biological target: T2, VENTX (Homo sapiens, UniProt O95231 78-163, Y115F)
T2 sequence: T1 sequence with Y38F, Q44R

HOXB6 = HOXB6 (Homo sapiens, UniProt P17509 132-218, K202E)
Sequence of HOXB6 (P17509 132-218 K202E): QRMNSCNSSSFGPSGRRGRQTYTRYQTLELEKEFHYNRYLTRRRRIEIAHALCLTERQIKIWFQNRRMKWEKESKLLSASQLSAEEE

HOXA2 = HOXA2 (Homo sapiens, UniProt O43364 129-215, R185T)
Sequence of HOXA2 (O43364 129-215 R185T): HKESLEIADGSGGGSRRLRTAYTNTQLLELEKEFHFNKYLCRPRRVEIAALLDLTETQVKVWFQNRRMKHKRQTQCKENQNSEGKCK

HOXA4 [6] = biological target: HOXA4 (Homo sapiens, UniProt Q00056 201-287, R217L)
Sequence of HOXA4 (Homo sapiens, UniProt Q00056 201-287, R217L) (Q00056 201-287 R217L): as the sequence (Q00056 201-287 W262R) above, with R17L, R62W counted along it

HOXB4 [7] = biological target: HOXB4 (Homo sapiens, UniProt P17483 148-234, V174I)
Sequence of HOXB4 (Homo sapiens, UniProt P17483 148-234, V174I) (P17483 148-234 V174I): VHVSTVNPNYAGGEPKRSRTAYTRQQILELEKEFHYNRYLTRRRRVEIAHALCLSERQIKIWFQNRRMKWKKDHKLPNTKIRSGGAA

MSX2 [8] = biological target: MSX2 (Homo sapiens, UniProt P35548 130-214, R199I)
Sequence of MSX2 (Homo sapiens, UniProt P35548 130-214, R199I) (P35548 130-214 R199I): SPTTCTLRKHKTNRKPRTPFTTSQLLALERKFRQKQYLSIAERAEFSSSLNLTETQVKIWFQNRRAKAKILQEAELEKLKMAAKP

PAX4 [9] = biological target: T3, PAX4 (Homo sapiens, UniProt O43316 9-242, R200Q)
T3 sequence: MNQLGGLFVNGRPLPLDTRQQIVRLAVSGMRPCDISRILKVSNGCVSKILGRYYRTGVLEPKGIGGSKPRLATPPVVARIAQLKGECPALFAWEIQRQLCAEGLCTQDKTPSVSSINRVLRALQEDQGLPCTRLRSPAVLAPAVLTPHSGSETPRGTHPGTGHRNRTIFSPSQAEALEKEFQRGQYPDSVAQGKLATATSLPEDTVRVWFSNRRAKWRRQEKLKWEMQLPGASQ

PAX4 [10] = biological target: T4, PAX4 (Homo sapiens, UniProt O43316 9-242, F177V)
T4 sequence: T3 sequence with F169V, Q192R

HOXA4 [11] = biological target: HOXA4 (Homo sapiens, UniProt Q00056 201-287)
Sequence of HOXA4 (Homo sapiens, UniProt Q00056 201-287) (Q00056 201-287): as the sequence (Q00056 201-287 W262R) above, with R62W counted along it

MSX2 [12] = biological target: MSX2 (Homo sapiens, UniProt P35548 130-214)
Sequence of MSX2 (Homo sapiens, UniProt P35548 130-214) (P35548 130-214): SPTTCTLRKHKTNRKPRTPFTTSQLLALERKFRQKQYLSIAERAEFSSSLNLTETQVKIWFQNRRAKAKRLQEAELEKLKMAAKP

PAX4 [13] = biological target: T5, PAX4 (Homo sapiens, UniProt O43316 9-242, F177Y)
T5 sequence: T3 sequence with F169Y, Q192R

MSX2 [14] = biological target: MSX2 (Homo sapiens, UniProt P35548 130-214, F161Y)
Sequence of MSX2 (Homo sapiens, UniProt P35548 130-214, F161Y) (P35548 130-214 F161Y): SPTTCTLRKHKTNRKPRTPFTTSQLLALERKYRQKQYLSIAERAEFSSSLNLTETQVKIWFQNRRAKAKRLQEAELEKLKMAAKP

VAX1 [15] = biological target: VAX1 (Homo sapiens, UniProt Q5SQQ9 86-172, T142I)
Sequence of VAX1 (Homo sapiens, UniProt Q5SQQ9 86-172, T142I) (Q5SQQ9 86-172 T142I): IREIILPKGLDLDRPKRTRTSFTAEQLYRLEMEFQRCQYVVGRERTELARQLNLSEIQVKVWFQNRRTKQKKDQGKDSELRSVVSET

HOXA4 [16] = biological target: HOXA4 (Homo sapiens, UniProt Q00056 201-287, W262F)
Sequence of HOXA4 (Homo sapiens, UniProt Q00056 201-287, W262F) (Q00056 201-287 W262F): as the sequence (Q00056 201-287 W262R) above, with R62F counted along it

PRRX1 [17] = biological target: PRRX1 (Homo sapiens, UniProt P54821 80-166)
Sequence of PRRX1 (Homo sapiens, UniProt P54821 80-166) (P54821 80-166): as the sequence (P54821 80-166 F113S) above, with S34F counted along it

VAX1 [18] = biological target: VAX1 (Homo sapiens, UniProt Q5SQQ9 86-172, K157R)
Sequence of VAX1 (Homo sapiens, UniProt Q5SQQ9 86-172, K157R) (Q5SQQ9 86-172 K157R): as the sequence (Q5SQQ9 86-172 T142I) above, with I57T, K72R counted along it

Sequence of HOXB4 (Homo sapiens, UniProt P17483 148-234) (P17483 148-234): as the sequence (P17483 148-234 V174I) above, with I27V counted along it

Sequence	binding signal (HOXB4 [1])	binding signal (VENTX [2])	binding signal (HOXA4 [3])	binding signal (PRRX1 [4])	binding signal (VENTX [5])	binding signal (HOXB6)	binding signal (HOXA2)	binding signal (HOXA4 [6])	binding signal (HOXB4 [7])	binding signal (MSX2 [8])	binding signal (PAX4 [9])	binding signal (PAX4 [10])	binding signal (HOXA4 [11])	binding signal (MSX2 [12])	binding signal (PAX4 [13])	binding signal (MSX2 [14])	binding signal (VAX1 [15])	binding signal (HOXA4 [16])	binding signal (PRRX1 [17])	binding signal (VAX1 [18])
ATAATTAC	13.5 upbm affinity estimate (log intensity, higher = more binding, comparable within an allelic series)	12.1 upbm affinity estimate (log intensity, higher = more binding, comparable within an allelic series)	10.9 upbm affinity estimate (log intensity, higher = more binding, comparable within an allelic series)	11.6 upbm affinity estimate (log intensity, higher = more binding, comparable within an allelic series)	12 upbm affinity estimate (log intensity, higher = more binding, comparable within an allelic series)	10.2 upbm affinity estimate (log intensity, higher = more binding, comparable within an allelic series)	13.7 upbm affinity estimate (log intensity, higher = more binding, comparable within an allelic series)	12.8 upbm affinity estimate (log intensity, higher = more binding, comparable within an allelic series)	14.2 upbm affinity estimate (log intensity, higher = more binding, comparable within an allelic series)	13.1 upbm affinity estimate (log intensity, higher = more binding, comparable within an allelic series)	12.3 upbm affinity estimate (log intensity, higher = more binding, comparable within an allelic series)	10.8 upbm affinity estimate (log intensity, higher = more binding, comparable within an allelic series)	14.2 upbm affinity estimate (log intensity, higher = more binding, comparable within an allelic series)	14 upbm affinity estimate (log intensity, higher = more binding, comparable within an allelic series)	11.2 upbm affinity estimate (log intensity, higher = more binding, comparable within an allelic series)	13.7 upbm affinity estimate (log intensity, higher = more binding, comparable within an allelic series)	13.4 upbm affinity estimate (log intensity, higher = more binding, comparable within an allelic series)	12.2 upbm affinity estimate (log intensity, higher = more binding, comparable within an allelic series)	13.5 upbm affinity estimate (log intensity, higher = more binding, comparable within an allelic series)	13.5 upbm affinity estimate (log intensity, higher = more binding, comparable within an allelic series)
AGTAATTA	13.6 upbm affinity estimate (log intensity, higher = more binding, comparable within an allelic series)	12.5 upbm affinity estimate (log intensity, higher = more binding, comparable within an allelic series)	10.9 upbm affinity estimate (log intensity, higher = more binding, comparable within an allelic series)	11.7 upbm affinity estimate (log intensity, higher = more binding, comparable within an allelic series)	12.6 upbm affinity estimate (log intensity, higher = more binding, comparable within an allelic series)	10.3 upbm affinity estimate (log intensity, higher = more binding, comparable within an allelic series)	13.9 upbm affinity estimate (log intensity, higher = more binding, comparable within an allelic series)	13.1 upbm affinity estimate (log intensity, higher = more binding, comparable within an allelic series)	14.4 upbm affinity estimate (log intensity, higher = more binding, comparable within an allelic series)	13.4 upbm affinity estimate (log intensity, higher = more binding, comparable within an allelic series)	12.3 upbm affinity estimate (log intensity, higher = more binding, comparable within an allelic series)	10.7 upbm affinity estimate (log intensity, higher = more binding, comparable within an allelic series)	14.3 upbm affinity estimate (log intensity, higher = more binding, comparable within an allelic series)	14.2 upbm affinity estimate (log intensity, higher = more binding, comparable within an allelic series)	11.1 upbm affinity estimate (log intensity, higher = more binding, comparable within an allelic series)	13.9 upbm affinity estimate (log intensity, higher = more binding, comparable within an allelic series)	13.9 upbm affinity estimate (log intensity, higher = more binding, comparable within an allelic series)	12.6 upbm affinity estimate (log intensity, higher = more binding, comparable within an allelic series)	13.6 upbm affinity estimate (log intensity, higher = more binding, comparable within an allelic series)	13.9 upbm affinity estimate (log intensity, higher = more binding, comparable within an allelic series)
